The values below come from publication PMC7862700, “An all-to-all approach to the identification of sequence-specific readers for epigenetic DNA modifications on cytosine”.

Experiment in all cases: DAPPL (digital affinity profiling via proximity ligation, sequencing); 10 mM Tris-HCl pH 7.5, 50 mM NaCl, 1 mM DTT, 4% glycerol, room temperature, 30 min; GST-TFs on glutathione beads, 16-mer random dsDNA library, 0.1% formaldehyde crosslink after washing; high values mean tight binding
Conditions in all cases: protein: recombinant; tags: N-terminal GST; dsDNA, one strand shown

In one test the target is T1, FLI1 (Homo sapiens, UniProt Q01543 1-452).
T1 sequence: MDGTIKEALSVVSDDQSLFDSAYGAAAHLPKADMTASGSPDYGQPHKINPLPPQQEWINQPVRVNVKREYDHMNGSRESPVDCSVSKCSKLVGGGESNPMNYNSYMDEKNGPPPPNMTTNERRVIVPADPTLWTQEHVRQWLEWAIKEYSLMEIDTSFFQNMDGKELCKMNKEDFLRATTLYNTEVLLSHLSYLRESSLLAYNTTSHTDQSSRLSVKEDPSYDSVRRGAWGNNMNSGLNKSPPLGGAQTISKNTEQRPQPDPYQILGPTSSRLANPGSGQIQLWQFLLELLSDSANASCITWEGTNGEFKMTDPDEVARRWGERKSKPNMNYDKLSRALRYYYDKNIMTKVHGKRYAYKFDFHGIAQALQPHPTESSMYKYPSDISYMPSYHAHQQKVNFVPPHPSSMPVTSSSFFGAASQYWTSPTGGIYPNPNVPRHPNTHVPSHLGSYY
Summed up:
(§1)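 Beads coated with glutathione captured GST-fused human transcription factors that had been expressed in yeast, and the factors were then given DNA barcodes and pooled with a tag-only sample. The pools were incubated with 200 nmole of a random double-stranded 16-mer DNA library in Tris/NaCl/DTT/glycerol buffer for 30 min at room temperature, washed, crosslinked with 0.1% formaldehyde and proximity-ligated with BsaI/T4 ligase at 37 °C for 1 h. PCR amplification and Illumina NextSeq500 sequencing came last. Binding signal is each hexamer's read frequency for a factor divided by its frequency for the tag-only sample.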

The target in another test is T2, ELK1 (Homo sapiens, UniProt P19419 1-428).
T2 sequence: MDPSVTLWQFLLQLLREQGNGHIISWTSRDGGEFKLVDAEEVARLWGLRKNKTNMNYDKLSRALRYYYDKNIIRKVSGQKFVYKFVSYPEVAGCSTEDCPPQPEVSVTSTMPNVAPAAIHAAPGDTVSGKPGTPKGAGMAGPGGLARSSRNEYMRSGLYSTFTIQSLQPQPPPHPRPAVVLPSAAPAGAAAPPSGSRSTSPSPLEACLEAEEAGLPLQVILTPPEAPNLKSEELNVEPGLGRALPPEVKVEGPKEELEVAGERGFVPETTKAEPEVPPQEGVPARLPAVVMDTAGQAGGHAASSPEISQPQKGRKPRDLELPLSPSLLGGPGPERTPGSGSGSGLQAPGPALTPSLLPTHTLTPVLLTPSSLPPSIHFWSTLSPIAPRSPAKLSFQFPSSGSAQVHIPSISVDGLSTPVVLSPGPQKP
The essentials:
as §1

A further test addresses T3, GABPA (Homo sapiens, UniProt Q06546 1-454).
T3 sequence: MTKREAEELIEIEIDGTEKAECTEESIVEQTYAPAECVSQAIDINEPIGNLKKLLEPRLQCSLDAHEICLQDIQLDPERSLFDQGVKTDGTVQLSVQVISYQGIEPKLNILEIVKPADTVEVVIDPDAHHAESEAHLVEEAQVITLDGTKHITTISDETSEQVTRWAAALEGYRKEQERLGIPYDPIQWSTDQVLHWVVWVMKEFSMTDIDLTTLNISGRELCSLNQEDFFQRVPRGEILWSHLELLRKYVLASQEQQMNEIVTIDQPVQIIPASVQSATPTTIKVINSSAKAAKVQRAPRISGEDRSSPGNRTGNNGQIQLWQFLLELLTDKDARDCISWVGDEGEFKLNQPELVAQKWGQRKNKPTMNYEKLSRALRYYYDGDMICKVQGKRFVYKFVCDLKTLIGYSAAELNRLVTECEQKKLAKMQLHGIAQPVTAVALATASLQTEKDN
The essentials:
as §1

The target in another test is T4, ERG (Homo sapiens, UniProt P11308 1-479).
T4 sequence: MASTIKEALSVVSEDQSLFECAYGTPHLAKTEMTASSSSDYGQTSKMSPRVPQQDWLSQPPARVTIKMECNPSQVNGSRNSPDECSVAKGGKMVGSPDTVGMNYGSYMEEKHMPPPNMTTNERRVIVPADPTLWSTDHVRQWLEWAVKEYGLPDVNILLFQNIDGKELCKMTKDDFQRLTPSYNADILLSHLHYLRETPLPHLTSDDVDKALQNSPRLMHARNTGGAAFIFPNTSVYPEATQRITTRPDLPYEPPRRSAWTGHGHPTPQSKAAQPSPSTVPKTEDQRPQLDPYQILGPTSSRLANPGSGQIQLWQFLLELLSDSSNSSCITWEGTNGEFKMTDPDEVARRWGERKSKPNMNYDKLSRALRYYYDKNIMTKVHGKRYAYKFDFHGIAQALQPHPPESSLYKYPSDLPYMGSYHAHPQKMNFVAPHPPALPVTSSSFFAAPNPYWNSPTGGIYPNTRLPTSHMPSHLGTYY
The essentials: as §1

For the next test, the target named is ELF1 (Homo sapiens, UniProt P32519 1-619). The essentials: as §1
Sequence of ELF1 (P32519 whole entry): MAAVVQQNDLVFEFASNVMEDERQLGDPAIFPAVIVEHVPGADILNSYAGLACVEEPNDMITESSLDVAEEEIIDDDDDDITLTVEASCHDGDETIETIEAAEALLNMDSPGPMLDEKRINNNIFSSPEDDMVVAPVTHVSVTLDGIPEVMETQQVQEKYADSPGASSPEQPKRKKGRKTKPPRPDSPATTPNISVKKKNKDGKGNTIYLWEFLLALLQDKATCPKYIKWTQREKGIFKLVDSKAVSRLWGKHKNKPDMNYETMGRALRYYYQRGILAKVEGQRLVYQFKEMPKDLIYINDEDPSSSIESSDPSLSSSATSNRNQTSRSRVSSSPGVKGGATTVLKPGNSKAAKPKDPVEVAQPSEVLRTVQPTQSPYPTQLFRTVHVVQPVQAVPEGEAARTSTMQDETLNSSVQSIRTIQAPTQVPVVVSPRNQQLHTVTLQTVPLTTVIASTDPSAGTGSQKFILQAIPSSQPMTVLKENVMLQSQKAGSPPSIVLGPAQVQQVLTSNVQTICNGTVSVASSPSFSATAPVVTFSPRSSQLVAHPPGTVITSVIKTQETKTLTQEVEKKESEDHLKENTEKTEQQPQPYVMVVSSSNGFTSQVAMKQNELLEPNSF
For another test, the target named is SPI1 (Homo sapiens, UniProt P17947 1-270). The essentials:
as §1

Another test deals with SPIB (Homo sapiens, UniProt Q01892 1-262). Summed up:
as §1

A further test has as its target T5, FEV (Homo sapiens, UniProt Q99581 1-238).
T5 sequence: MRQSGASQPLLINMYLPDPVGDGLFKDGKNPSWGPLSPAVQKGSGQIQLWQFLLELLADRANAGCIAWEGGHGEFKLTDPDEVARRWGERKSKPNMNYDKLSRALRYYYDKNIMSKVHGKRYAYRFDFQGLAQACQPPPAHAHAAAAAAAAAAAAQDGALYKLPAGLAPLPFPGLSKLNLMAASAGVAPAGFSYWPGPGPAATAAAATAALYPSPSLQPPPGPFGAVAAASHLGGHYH
Summed up: as §1

The target of the next test is ETV5 (Homo sapiens, UniProt P41161 1-510). The essentials:
as §1

The target in another test is T6, SPIC (Homo sapiens, UniProt Q8N5J4 1-248).
T6 sequence: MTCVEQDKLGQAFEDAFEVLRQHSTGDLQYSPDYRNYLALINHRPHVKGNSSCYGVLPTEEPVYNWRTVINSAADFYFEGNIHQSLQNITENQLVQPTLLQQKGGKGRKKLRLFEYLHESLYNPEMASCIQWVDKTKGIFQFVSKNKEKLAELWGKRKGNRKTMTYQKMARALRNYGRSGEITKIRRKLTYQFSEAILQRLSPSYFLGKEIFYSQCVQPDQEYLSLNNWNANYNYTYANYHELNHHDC
Summed up:
as §1

The target in a further test is ELF4 (Homo sapiens, UniProt Q99607 1-663). Summed up: as §1
Sequence of ELF4 (Q99607 whole entry): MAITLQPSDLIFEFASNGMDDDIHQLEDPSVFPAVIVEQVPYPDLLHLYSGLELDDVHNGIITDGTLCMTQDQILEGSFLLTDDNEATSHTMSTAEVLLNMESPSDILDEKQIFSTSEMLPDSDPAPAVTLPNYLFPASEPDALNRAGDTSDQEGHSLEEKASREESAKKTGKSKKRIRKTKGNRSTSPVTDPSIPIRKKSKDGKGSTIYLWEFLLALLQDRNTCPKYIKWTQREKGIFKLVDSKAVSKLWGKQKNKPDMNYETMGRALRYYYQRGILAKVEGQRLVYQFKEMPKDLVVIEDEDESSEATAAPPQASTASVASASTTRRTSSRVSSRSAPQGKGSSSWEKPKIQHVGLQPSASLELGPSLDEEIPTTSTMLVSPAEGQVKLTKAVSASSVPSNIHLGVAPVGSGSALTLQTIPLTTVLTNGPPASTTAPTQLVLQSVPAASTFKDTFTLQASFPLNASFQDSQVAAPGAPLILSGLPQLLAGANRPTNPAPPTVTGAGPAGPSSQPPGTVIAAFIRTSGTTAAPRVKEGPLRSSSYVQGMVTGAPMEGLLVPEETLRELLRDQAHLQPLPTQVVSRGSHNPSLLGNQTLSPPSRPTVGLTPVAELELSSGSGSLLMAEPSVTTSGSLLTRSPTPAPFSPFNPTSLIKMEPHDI
The next test has as its target T7, ELK4 (Homo sapiens, UniProt P28324-2 1-405).
T7 sequence: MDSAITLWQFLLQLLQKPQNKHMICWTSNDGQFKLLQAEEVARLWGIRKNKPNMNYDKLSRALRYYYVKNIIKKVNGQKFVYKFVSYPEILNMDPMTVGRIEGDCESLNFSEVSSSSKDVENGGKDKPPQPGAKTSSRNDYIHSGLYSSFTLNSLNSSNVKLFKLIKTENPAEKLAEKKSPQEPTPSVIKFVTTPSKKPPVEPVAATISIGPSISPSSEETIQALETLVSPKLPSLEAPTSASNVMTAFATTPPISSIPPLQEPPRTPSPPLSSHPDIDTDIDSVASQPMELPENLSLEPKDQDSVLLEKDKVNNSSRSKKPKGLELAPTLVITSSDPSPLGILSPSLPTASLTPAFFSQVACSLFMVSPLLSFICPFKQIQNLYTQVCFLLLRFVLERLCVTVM
Summed up:
as §1

For the next test, the target named is T8, ETV2 (Homo sapiens, UniProt O00321 1-342).
T8 sequence: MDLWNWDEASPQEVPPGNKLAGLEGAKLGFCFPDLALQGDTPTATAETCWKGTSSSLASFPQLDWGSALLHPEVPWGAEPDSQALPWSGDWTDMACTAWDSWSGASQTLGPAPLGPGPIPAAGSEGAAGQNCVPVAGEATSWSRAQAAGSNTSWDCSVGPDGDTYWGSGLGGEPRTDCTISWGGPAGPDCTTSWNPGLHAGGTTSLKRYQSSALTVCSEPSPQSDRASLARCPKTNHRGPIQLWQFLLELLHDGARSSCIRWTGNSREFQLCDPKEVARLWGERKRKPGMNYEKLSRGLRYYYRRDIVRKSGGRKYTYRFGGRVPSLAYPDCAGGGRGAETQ
The essentials: as §1

Another test has as its target T9, ELF3 (Homo sapiens, UniProt P78545 1-371).
T9 sequence: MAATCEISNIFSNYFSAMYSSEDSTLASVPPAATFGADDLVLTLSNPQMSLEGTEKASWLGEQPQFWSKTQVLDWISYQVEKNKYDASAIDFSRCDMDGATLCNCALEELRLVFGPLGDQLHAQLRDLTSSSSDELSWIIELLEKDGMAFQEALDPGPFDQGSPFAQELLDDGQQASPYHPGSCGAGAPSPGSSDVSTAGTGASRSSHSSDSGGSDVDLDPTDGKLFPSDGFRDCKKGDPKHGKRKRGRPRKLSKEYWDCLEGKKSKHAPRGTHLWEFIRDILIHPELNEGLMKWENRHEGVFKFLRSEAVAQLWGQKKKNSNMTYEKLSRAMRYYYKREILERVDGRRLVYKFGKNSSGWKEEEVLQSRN
The essentials: as §1

Another test deals with ETV1 (Homo sapiens, UniProt P50549 1-477). The essentials: as §1
Sequence of ETV1 (P50549 whole entry): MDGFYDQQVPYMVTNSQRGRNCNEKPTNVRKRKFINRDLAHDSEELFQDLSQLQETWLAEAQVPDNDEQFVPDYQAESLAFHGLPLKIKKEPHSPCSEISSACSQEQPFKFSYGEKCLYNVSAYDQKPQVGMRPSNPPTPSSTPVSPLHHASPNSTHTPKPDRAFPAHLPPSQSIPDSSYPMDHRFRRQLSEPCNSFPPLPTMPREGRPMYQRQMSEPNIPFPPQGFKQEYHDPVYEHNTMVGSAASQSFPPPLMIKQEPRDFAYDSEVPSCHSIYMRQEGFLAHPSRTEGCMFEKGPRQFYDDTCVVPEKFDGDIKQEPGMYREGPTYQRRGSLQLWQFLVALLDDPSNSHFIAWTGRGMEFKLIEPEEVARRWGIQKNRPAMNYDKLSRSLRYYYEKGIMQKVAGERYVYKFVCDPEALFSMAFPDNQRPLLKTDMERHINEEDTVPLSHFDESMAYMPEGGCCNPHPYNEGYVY

Sequence of SPIB (Q01892 whole entry): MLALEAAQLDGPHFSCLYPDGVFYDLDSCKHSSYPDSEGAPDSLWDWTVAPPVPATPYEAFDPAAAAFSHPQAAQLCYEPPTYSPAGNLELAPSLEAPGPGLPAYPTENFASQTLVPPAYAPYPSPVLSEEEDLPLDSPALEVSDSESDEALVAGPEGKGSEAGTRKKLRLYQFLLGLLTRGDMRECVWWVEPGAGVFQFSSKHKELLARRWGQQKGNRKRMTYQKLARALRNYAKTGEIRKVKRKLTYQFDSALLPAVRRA
Sequence of ETV5 (P41161 whole entry): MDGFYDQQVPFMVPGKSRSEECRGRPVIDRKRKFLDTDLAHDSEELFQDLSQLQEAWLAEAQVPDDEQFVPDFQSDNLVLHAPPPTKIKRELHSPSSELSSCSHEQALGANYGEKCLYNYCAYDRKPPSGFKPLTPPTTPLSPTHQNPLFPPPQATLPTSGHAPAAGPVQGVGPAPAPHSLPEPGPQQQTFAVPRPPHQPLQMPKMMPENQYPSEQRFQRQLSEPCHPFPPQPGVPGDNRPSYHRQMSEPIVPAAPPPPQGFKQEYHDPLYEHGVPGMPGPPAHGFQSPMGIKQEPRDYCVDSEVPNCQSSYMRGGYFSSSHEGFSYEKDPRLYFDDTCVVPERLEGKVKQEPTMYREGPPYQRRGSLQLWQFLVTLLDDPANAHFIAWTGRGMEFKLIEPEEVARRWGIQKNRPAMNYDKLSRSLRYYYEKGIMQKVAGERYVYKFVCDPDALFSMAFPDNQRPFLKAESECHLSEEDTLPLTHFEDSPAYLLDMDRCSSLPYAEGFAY

For the sequence TGACTG, the binding signal with FLI1 is 1.13 fold enrichment (6-mer frequency, TF over GST control); with ELK1, 1.09 fold enrichment (6-mer frequency, TF over GST control); with GABPA, 1.16 fold enrichment (6-mer frequency, TF over GST control); with ERG, 1.01 fold enrichment (6-mer frequency, TF over GST control); with ELF1, 1.05 fold enrichment (6-mer frequency, TF over GST control); with SPI1 it was 1.1 fold enrichment (6-mer frequency, TF over GST control). Besides, the binding signal is 1.11 fold enrichment (6-mer frequency, TF over GST control) with SPIB; 1.05 fold enrichment (6-mer frequency, TF over GST control) with FEV; 1.03 fold enrichment (6-mer frequency, TF over GST control) with ETV5; 1.03 fold enrichment (6-mer frequency, TF over GST control) in the test with SPIC; 1.09 fold enrichment (6-mer frequency, TF over GST control) with ELF4; 1.16 fold enrichment (6-mer frequency, TF over GST control) with ELK4. The binding signal was 1.09 fold enrichment (6-mer frequency, TF over GST control) in the test with ETV2; 1.04 fold enrichment (6-mer frequency, TF over GST control) with ELF3; 1.03 fold enrichment (6-mer frequency, TF over GST control) with ETV1.
